Experiment [1] in a line: growth inhibition, single agents and combos, LFS_MB_1R, cell-based, cisplatin or BGB combos, synergistic combos for chromothripsis tumors (AID 1671452; in the data active = inhibition above about 80%;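 also: cells exposed for 96 hours before readout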). The settings on record: LFS_MB_1R medulloblastoma cells, stronger effect = higher value.
Experiment [2] in a line: growth inhibition, single agents and combos, CRL2098, cell-based, BGB or cisplatin IC20 combos, synergistic combos for chromothripsis tumors (AID 1671454; in the data active = inhibition above about 80%;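 also: cells exposed for 96 h before readout; 0% = vehicle DMSO and 100% = killing by high DMSO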). Conditions: CRL2098 osteosarcoma cells, drug combinations, stronger effect = higher value.
A short description of experiment [3]: growth inhibition, single agents and combos, HD-MB03, cell-based, BGB or cisplatin IC20 combos, synergistic combos for chromothripsis tumors (AID 1671455; in the data active = inhibition above about 83%;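 also: 0% = vehicle DMSO and 100% = high DMSO as cytotoxic control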). Conditions: HD-MB03 medulloblastoma cells, stronger effect = higher value.
Experiment [4] in a line: growth inhibition, single agents and combos, UWB1.289, cell-based, BGB or cisplatin combos, synergistic combos for chromothripsis tumors (AID 1671456; in the data active = inhibition above about 80%;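 also: cells exposed to compound for four days; 0% = vehicle DMSO and 100% = killing by high DMSO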). Conditions: UWB1.289 ovarian carcinoma cells, stronger effect = higher value.
Experiment [5] is described as follows: growth inhibition, single agents and combos, LFS_MB_2R, cell-based, cisplatin combos, synergistic combos for chromothripsis tumors (AID 1671457; in the data active = inhibition above about 80%;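 also: cells exposed to compound for four days before readout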). The settings on record: LFS_MB_2R medulloblastoma cells, stronger effect = higher value.
The nature of experiment [6]: UWB1.289_BRCA1 ovarian cancer growth, cell-based, BGB or cisplatin combinations (AID 1671459; in the data active = inhibition above about 80%). Conditions: UWB1.289 BRCA1 ovarian carcinoma, drug combinations, stronger effect = higher value.
A short description of experiment [7]: drug combination toxicity in non-malignant astrocytes – cell-based, BGB or cisplatin IC20 combos, cytotoxicity control for chromothriptic childhood tumor combination screen (AID 1671460; in the data active = inhibition above about 80%;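 also: cells exposed to compounds for 96 hours before viability readout; 0% = vehicle and 100% = killing control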). The settings on record: Human astrocytes, viability inhibition, drug combinations, at 0.5 µM, stronger effect = higher value.
A short description of experiment [8]: CRL1545 cell growth, single agent and combined, cisplatin and BGB IC20 combos (AID 1671464; in the data active = inhibition above about 80%;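 also: cells exposed to compound for 96 hours before readout; 0% = vehicle DMSO and 100% = high DMSO killing control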). The settings on record: CRL1545 osteosarcoma cells, stronger effect = higher value.
A short description of experiment [9]: liver-stage malaria parasite load reduction – cell-based, known kinase inhibitor set, luminescence, hepatoma host viability (AID 624392).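 Also: infected cells incubated roughly two days before readout.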 The settings on record: Plasmodium liver stage in hepatoma cells, luciferase luminescence, concentration not given here; liver cell % of control: measured here: host liver cell viability; parasite % of control: stronger effect = lower value.

The nature of experiment [10]: blockers of cellular phospholipid synthesis – cell-based, LOPAC library, screen 4, primary screen (AID 1347384). The settings on record: animal cells, phospholipid biosynthesis inhibition screen; at 10 µM.
Experiment [11] is described as follows: galactose survival enhancers in mitochondrial complex I cybrids – cell-based, galactose medium, ATP luminescence, primary screen (AID 1645843;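 active = z-score of at least 1.8 in each of two replicates, scored against plate mean and spread of sample wells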;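 also: positive z means more ATP and so rescue of galactose-driven cybrid death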). The settings on record: complex I mutant cybrid cells, 72 h, stronger effect = higher value.
The target of experiment [12] is NAD(+) hydrolase SARM1 (Homo sapiens) (UniProt Q6SZW1). Briefly: blocking NAD cleavage by SARM1 SAM-TIR – cell lysate, NAD-Glo luminescence (AID 1508614;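 active = compound whose remaining NAD level is above about 45 nM, limit read from the data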;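 also: higher remaining NAD means stronger inhibition of SARM1 NADase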). The settings on record: SAM-TIR HEK293T lysate NADase, at 1 µM, stronger effect = higher value.
Experiment [13] can be described thus: P. berghei load reduction in hepatocytes – cell-based, HepG2, luciferase luminescence, HepG2 viability, primary screen (AID 624349; in the data active = parasite load remaining mostly below about 12%, no sharp cut-off; inactive = mostly above about 10%;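 also: 100% = mean of DMSO negative control wells on the same plate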). The settings on record: P. berghei liver stage in HepG2, luciferase luminescence, concentration not given here; parasite load remaining: stronger effect = lower value; viability: measured here: HepG2 viability without parasites.
Experiment [14] is described as follows: compounds altering circadian rhythm period length – cell-based, LOPAC library, luminescence reporter (AID 2774).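 Also: values are relative to mean of DMSO wells on each plate.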 The settings on record: circadian reporter cells, at 7 µM, actives lie on both sides.
A short description of experiment [15]: compounds altering viability of human ES cells (AID 493140).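 Also: cells exposed to compounds for four days before counting.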 The settings on record: human embryonic stem cell survival screen; stronger effect = higher value.
The subject of experiment [16] is Hepatitis C virus NS3 helicase. The experiment is described as follows: blockers of NS3h binding to ssDNA – biochemical, fluorescence polarization, LOPAC1280 library, primary screen (AID 687035; in the data active = inhibition above about 37%). The settings on record: Purified HCV NS3 helicase, Cy5-dT15 ssDNA binding fluorescence polarization; stronger effect = higher value; concentration not given here.
Experiment [17] can be described thus: compounds altering Cy5-DNA-NS3h complex signal – biochemical, LOPAC1280, artefact control for HCV NS3 helicase inhibitor project (AID 687037). Conditions: Cy5-DNA-NS3h complex fluorescence interference counterscreen.
Experiment [18] deals with Mitogen-activated protein kinase 7 (Homo sapiens) (UniProt Q13164). Briefly: Gal4-ERK5 driven luciferase induction – cell-based, HTS, primary screen (AID 1508626;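 active = luciferase signal above three times the same-plate solvent-only control wells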;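 also: luciferase driven by Gal4-ERK5 fusion binding five Gal4 sites before minimal TATA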). Conditions: HeLa Gal4-ERK5 transactivation, 18 h, at 5 µM, stronger effect = higher value.
The mark [19] stands for this setting: measured here: combination with cisplatin, at 0.5 µM.
The mark [20] stands for this setting: measured here: combination with cisplatin, at 5 µM.

Each structure is given as a SMILES string. Where “and” joins values, the source holds several entries; their conditions need not be identical. Identical values can stand only once. Calls of active or inactive are those of the source. Unless noted, no rule for the calls is given here.

Sequence of NAD(+) hydrolase SARM1 (Homo sapiens) (Q6SZW1 whole entry, looked up): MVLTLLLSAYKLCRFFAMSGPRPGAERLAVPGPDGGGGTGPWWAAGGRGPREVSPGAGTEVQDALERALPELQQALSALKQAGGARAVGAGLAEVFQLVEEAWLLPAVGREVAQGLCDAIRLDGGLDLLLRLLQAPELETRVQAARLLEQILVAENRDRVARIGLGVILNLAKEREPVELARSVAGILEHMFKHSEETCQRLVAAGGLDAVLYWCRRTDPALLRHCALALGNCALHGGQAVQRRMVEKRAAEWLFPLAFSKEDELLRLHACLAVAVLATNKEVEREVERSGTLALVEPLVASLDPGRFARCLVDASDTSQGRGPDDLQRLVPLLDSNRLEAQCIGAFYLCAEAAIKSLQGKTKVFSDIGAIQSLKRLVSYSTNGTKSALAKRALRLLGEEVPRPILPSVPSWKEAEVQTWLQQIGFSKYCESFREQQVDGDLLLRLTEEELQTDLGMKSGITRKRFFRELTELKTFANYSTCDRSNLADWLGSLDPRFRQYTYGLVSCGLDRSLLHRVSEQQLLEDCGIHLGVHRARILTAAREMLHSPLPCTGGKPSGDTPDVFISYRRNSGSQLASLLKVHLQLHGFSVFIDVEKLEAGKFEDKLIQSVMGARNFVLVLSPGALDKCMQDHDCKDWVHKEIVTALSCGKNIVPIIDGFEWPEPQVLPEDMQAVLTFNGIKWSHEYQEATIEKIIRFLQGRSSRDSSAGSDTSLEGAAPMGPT
Sequence of Mitogen-activated protein kinase 7 (Homo sapiens) (Q13164 whole entry, looked up, the tested form may be a part): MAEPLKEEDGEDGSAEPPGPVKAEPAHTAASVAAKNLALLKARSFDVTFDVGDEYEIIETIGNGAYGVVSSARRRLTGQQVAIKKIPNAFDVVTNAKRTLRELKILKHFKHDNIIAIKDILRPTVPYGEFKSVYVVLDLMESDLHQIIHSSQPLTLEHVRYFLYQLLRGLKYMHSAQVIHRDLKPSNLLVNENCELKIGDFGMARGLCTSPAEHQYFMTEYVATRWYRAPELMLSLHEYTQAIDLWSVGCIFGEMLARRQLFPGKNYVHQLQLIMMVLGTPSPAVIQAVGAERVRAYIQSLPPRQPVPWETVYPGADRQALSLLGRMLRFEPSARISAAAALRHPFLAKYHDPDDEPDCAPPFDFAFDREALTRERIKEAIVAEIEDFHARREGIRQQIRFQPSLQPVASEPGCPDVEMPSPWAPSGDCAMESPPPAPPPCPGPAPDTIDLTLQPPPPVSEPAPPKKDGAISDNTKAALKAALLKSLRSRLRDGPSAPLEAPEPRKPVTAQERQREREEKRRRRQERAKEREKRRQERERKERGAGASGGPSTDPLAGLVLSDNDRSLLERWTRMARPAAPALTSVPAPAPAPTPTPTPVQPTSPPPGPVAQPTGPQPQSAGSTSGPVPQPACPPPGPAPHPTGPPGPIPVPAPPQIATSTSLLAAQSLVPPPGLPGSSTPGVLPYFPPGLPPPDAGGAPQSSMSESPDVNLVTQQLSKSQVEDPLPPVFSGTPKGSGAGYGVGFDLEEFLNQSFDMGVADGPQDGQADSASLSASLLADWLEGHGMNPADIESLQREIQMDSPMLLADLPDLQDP

`CC(=O)Nc1nc(C)c(-c2ccc(Cl)c(S(=O)(=O)NCCO)c2)s1`: the inhibition in experiment [1] (at 0.5 µM) is 1.54% (inactive); in [1] (measured here: combination with BGB IC40, at 0.05 µM), -12.3%; in experiment [1] (setting [19]) it was 15.7%; in [1] (setting [20]) it was 14.2%; in experiment [2] (at 0.5 µM), 17% (inactive); in experiment [2] (measured here: combination with BGB at IC20, at 0.5 µM), 5.45%. For the same compound, the inhibition in experiment [2] (measured here: combination with cisplatin at IC20, at 0.5 µM) is 52.4%; in [3] (at 0.5 µM) it was 14.3% (inactive); in experiment [3] (measured here: combo with BGB at IC20, at 0.5 µM), 17.8%; in experiment [3] (measured here: combo with cisplatin at IC20, at 0.5 µM), 10.3%; in [4] (at 0.5 µM) it was 10.9% (inactive); in [4] (measured here: inhibition with BGB combination, at 0.05 µM) it was 10.4%. Further, the inhibition in [4] (measured here: inhibition with cisplatin combination, at 0.05 µM) is 1.8%; in experiment [5] (at 0.5 µM), 9.32% (inactive); in experiment [5] (setting [19]), 10.4%; in experiment [5] (setting [20]), 43.2%; in [6] (BGB combination, concentration series, at 5 µM), 22.7%; in experiment [6] (at 0.5 µM), 6.36% (inactive). Moreover, the inhibition is 12.2% in experiment [6] (cisplatin combination, concentration series, at 5 µM); 23.1% (inactive) in [7]; 23.7% in experiment [7] (measured here: combo with BGB IC20); 25.1% in experiment [7] (measured here: combo with cisplatin IC20); -8.22% (inactive) in [8] (at 0.5 µM); -13.7% in [8] (measured here: with BGB IC20 combination, at 0.5 µM). For the same compound, the inhibition in experiment [8] (measured here: with cisplatin IC20 combination, at 0.5 µM) was -7.2%; in experiment [8] (single agent, at 0.05 µM), -0.058%; in experiment [8] (single agent, at 5 µM), 1.73%.
As to `Cc1cccc(-c2[nH]ncc2-c2ccc3ncccc3n2)n1`, in [9], the liver cell % of control was determined as 102% and the parasite % of control was 87.4% (inactive). For the same compound, the result in experiment [10] was inactive. Moreover, the z-score in experiment [11] was -0.39 (inactive).
As for `NC(=NCCCCCCN=C(N)N=C(N)Nc1ccc(Cl)cc1)N=C(N)Nc1ccc(Cl)cc1`, in experiment [12], the remaining NAD is 10 nM (inactive).
As for `CC(C)(O)c1cc2nc(-c3cnc(N)nc3)nc(N3CCOCC3)c2s1`, in [9], the liver cell % of control is 68.4% and 67.7% and 82.5%; the parasite % of control is 539% (inactive) and 545% (inactive) and 563% (inactive).
For `CN[C@@H]1C[C@H]2O[C@@](C)([C@@H]1OC)n1c3ccccc3c3c4c(c5c6ccccc6n2c5c31)C(=O)N[C@H]4O`, in experiment [13], the parasite load remaining is 74.5% (inactive) and the viability worked out at 61%.
In the case of `CC(=O)O[C@H]1C[C@@H]2CC[C@@H]3[C@H](CC[C@@]4(C)[C@H]3C[C@H]([N+]3(C)CCCCC3)[C@@H]4OC(C)=O)[C@@]2(C)C[C@@H]1[N+]1(C)CCCCC1`, the period change in experiment [14] was -0.015 h (inactive). For the same compound, in [15], the survival was 6.75 (inactive). For the same compound, in experiment [13], the parasite load remaining is 119% (inactive) and 39.7% (inactive); the viability is 75.7% and 111%. Besides, the inhibition in [16] is 1% (inactive). For the same compound, the fluorescence ratio (interference) in experiment [17] was 1 (inactive). The compound was called inactive in [10]. In addition, in experiment [12], the remaining NAD is 10 nM (inactive). The luciferase signal in experiment [18] is 40 AU (inactive). In [11], the z-score was 0.28 (inactive) and 0.73 (inactive).

Values taken from PubChem BioAssay.
